# Data published in PubChem BioAssay.
# Active and inactive are the calls of the source. Unless noted, the rule behind the calls is not given here.
# Assays:
# [1] = compounds binding Alexa647 anti-His antibody – biochemical, small-molecule microarray, 635 nm fluorescence, artefact control for SMM control protein annotation, primary screen (AID 1128); details: higher = more signal;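 note: score merges feature fluorescence with signal-to-noise for each printed compound spot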
# [2] = tested on: Human papillomavirus type 1a E7 protein (residues 1-88); test: HPV1a E7 small-molecule binders, primary screen, biochemical, small-molecule microarray, residues 1-88, 635 nm (AID 1129); details: small-molecule microarray binding, fluorescence 635 nm; higher = more signal
# [3] = molecular target: Focal adhesion kinase 1 (Homo sapiens) (UniProt Q05397); test: PTK2 protein binding on printed compound slides – biochemical, small-molecule microarray, 635/667 nm fluorescence, BSA, DTT, primary screen (AID 1130); details: 635 nm fluorescence, higher = more signal;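 note: composite of spot emission at 667 nm and signal to noise over triplicate slides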
# [4] = tested on: Fibrinogen (Alexa647-labelled); test: Alexa647-fibrinogen binding to printed small molecules – biochemical, small-molecule microarray, 635/667 nm fluorescence, artefact control for SMM control-protein annotation, profiling panel (AID 1131); details: fibrinogen-A647 binding fluorescence, higher = more signal;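 note: z-score merges 667 nm fluorescence with per-spot signal-to-noise over triplicate slides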
# [5] = molecular target: Follistatin (Homo sapiens) (UniProt P19883); test: FST protein binding to printed compounds – biochemical, small-molecule microarray, 635/667 nm fluorescence, primary screen (AID 1132); details: 635 nm fluorescence, higher = more signal
# [6] = molecular target: Fibroblast growth factor 2 (Homo sapiens) (UniProt P09038); test: basic fibroblast growth factor binding to printed compounds – biochemical, small-molecule microarray, 635/667 nm fluorescence, primary screen (AID 1133); details: FGF2, fluorescence 635/667, higher = more signal
# [7] = JC-1 mitochondrial potential readout, lung cancer cells – cell-based, A549, JC-1 fluorescence, basal, 24 h, 100 nL, profiling panel (AID 1138); details: higher = more signal;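 note: A549 lung adenocarcinoma cells under basal conditions with no added stimulus; test concentration not given here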
# Lefty1 = Lefty1 protein binding to printed compounds – biochemical, small-molecule microarray, 635/667 nm fluorescence, primary screen (AID 1139); details: fluorescence 635/667, higher = more signal
# [8] = tested on: wheat germ agglutinin (Triticum aestivum), Alexa647-labelled; test: Alexa647-WGA lectin binding to printed small molecules – biochemical, small-molecule microarray, 635/667 nm fluorescence, artefact control for SMM control-protein annotation, profiling panel (AID 1140); details: WGA-A647 binding, 635 nm fluorescence, higher = more signal;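 note: score merges 667 nm feature emission with signal to noise over triplicate slides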
# [9] = molecular target: Luciferin 4-monooxygenase (Photinus pyralis) (UniProt P08659); test: inhibition of purified Photinus pyralis luciferase – biochemical, luminescence, purified enzyme, 2006 set, primary screen (AID 1141); details: purified firefly luciferase, SteadyGlo luminescence, 30 min; higher = more signal, called active from +8 up or from −8 down;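 note: cell-free assay with purified firefly luciferase at 100 ng per well in PBS; test concentration not given here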
# [10] = tested on: Wnt5a (protein binding on small-molecule microarray); test: small molecules binding Wnt5a protein – biophysical, small-molecule microarray, 635/667 nm fluorescence, primary screen (AID 1142); details: 635 nm fluorescence, higher = more signal;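 note: fluorescence read at 667 nm with signal to noise per printed feature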
# [11] = ATP-based viability of Huh7 replicon cells – cell-based, CellTiter-Glo luminescence, basal, 48 h, cytotoxicity control for HCV replication inhibitor project, primary screen (AID 1143); details: higher = more signal, called active from +8 up or from −8 down;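 note: Huh7 hepatoma cells carrying a hepatitis C replication reporter with no stimulus; test concentration not given here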
# [12] = Pseudomonas biofilm growth suppression – PAO1 strain, BacTiter-Glo luminescence, LB-PBS, primary screen (AID 1144); details: P. aeruginosa PAO1 biofilm, 12 h, higher = more signal
# [13] = basal CRE-LacZ reporter activity in PC12 – cell-based, unstimulated, primary screen (AID 1145); details: no forskolin, luminescence, 4.5 h, higher = more signal, called active from +8 up or from −8 down
# [14] = forskolin-driven CRE-LacZ activity in PC12 – cell-based, CRE-LacZ reporter, forskolin-stimulated, primary screen (AID 1146); details: luminescence, 4.5 h, higher = more signal, called active from +8 up or from −8 down;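 note: PC12 cells with 6xCRE LacZ reporter stimulated by forskolin 10 µM; beta-galactosidase reporter signal reflecting CREB driven transcription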
# [15] = molecular target: Streptavidin (Streptomyces avidinii) (UniProt P22629); test: compounds binding control protein streptavidin – biophysical, small-molecule microarray, 635/667 nm fluorescence, artefact control for SMM compound annotation, primary screen (AID 1147); details: higher = more signal;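 note: signal reflects streptavidin binding to arrayed compounds as a control protein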
# [16] = probe aInhba binding on compound microarray – biochemical, small-molecule microarray, 635/667 nm fluorescence, primary screen (AID 1148); details: higher = more signal;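 note: score merges 667nm spot fluorescence with signal-to-noise for antibody binding to printed compounds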
# Torsin-1A (Homo sapiens) [17] = molecular target: Torsin-1A (Homo sapiens) (UniProt O14656); test: TOR1A wild-type binding on microarray – cell lysate, small-molecule microarray, lysate, 635/667 nm, primary screen (AID 1149); details: COS7 hTOR1A-WT lysate, 635 nm fluorescence, higher = more signal
# Torsin-1A (Homo sapiens) [18] = molecular target: Torsin-1A (Homo sapiens) (UniProt O14656); test: torsin A mutant lysate binding on microarrays – cell lysate, small-molecule microarray, COS7 lysate, 635/667 nm fluorescence, primary screen (AID 1150); details: COS7 hTOR1A mutant lysate, 635 nm fluorescence, higher = more signal;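 note: score pools 667 nm emission and signal to noise measuring lysate protein binding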
# [19] = tested on: Sonic hedgehog protein (Shh); test: Sonic hedgehog microarray binding compounds – biochemical, small-molecule microarray, 635/667 nm fluorescence, primary screen (AID 1151); details: 635 nm fluorescence, higher = more signal;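 note: Shh protein binding to compounds spotted on small-molecule microarray slides; score combines spot fluorescence intensity with signal-to-noise across triplicate slides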
# Sequence of Torsin-1A (Homo sapiens) (O14656 whole entry, looked up): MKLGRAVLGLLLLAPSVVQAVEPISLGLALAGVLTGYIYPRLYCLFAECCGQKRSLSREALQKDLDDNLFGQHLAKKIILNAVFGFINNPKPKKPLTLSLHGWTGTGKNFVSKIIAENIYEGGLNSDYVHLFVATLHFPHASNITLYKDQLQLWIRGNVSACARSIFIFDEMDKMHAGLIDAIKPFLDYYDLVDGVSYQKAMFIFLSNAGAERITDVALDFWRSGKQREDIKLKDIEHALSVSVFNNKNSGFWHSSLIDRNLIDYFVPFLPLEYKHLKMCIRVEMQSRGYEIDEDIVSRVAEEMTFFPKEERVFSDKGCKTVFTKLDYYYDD
# Sequence of Follistatin (Homo sapiens) (P19883 whole entry, looked up): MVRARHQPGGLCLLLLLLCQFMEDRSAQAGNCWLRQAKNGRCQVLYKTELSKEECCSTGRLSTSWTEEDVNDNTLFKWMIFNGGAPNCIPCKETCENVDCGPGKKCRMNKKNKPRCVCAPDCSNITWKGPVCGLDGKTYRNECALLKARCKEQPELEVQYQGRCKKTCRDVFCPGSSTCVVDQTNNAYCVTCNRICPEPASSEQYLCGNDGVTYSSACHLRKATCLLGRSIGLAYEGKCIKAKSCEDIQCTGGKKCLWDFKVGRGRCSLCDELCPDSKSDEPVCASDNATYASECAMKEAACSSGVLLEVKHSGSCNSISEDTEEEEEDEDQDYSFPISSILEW
# Sequence of Luciferin 4-monooxygenase (Photinus pyralis) (P08659 whole entry, looked up): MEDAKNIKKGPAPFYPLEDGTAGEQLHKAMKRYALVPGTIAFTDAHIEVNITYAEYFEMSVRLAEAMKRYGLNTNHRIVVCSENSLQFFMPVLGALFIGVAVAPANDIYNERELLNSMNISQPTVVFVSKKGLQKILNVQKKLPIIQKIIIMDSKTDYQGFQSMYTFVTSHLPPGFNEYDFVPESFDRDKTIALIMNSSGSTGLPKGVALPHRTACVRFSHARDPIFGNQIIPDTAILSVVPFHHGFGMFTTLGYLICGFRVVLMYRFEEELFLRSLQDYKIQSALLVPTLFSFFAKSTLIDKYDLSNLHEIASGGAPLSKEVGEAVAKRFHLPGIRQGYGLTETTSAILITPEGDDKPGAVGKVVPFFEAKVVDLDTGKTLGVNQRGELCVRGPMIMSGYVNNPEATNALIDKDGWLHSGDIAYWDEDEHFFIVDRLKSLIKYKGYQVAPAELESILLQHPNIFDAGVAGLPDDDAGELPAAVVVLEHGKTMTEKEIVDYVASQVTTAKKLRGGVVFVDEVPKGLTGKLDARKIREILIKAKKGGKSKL
# Sequence of Focal adhesion kinase 1 (Homo sapiens) (Q05397 whole entry, looked up): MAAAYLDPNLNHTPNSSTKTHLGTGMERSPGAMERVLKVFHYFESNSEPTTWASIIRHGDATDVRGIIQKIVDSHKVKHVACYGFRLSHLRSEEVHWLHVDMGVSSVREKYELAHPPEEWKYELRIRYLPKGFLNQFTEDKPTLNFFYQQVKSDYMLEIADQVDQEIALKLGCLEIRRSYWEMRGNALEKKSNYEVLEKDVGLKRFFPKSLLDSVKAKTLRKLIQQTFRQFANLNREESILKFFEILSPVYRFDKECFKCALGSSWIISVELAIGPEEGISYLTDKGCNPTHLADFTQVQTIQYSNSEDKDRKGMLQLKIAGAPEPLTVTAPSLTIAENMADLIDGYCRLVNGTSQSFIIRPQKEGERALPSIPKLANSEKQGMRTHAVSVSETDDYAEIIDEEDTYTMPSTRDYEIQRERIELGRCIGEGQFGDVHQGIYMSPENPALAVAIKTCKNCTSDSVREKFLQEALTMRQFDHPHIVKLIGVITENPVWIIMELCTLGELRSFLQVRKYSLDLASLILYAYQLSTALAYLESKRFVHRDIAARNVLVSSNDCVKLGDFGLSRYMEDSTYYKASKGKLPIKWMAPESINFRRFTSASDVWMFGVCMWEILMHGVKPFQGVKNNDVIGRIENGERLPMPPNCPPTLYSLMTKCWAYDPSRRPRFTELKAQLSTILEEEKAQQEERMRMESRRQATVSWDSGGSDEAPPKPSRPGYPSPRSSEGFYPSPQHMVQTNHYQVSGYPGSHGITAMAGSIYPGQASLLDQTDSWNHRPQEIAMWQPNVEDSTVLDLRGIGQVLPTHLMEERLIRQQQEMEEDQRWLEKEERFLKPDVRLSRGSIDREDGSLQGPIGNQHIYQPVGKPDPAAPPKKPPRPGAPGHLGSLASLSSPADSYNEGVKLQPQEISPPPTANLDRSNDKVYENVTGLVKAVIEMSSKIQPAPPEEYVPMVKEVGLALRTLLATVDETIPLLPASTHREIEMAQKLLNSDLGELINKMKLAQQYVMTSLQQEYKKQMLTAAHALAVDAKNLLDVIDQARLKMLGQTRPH
# Sequence of Streptavidin (Streptomyces avidinii) (P22629 whole entry, looked up): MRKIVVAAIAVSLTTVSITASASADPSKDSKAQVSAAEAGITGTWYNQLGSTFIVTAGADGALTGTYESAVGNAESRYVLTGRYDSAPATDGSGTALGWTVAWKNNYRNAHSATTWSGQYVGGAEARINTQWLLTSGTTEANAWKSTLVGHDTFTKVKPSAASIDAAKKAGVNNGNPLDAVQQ
# Sequence of Fibroblast growth factor 2 (Homo sapiens) (P09038 whole entry, looked up): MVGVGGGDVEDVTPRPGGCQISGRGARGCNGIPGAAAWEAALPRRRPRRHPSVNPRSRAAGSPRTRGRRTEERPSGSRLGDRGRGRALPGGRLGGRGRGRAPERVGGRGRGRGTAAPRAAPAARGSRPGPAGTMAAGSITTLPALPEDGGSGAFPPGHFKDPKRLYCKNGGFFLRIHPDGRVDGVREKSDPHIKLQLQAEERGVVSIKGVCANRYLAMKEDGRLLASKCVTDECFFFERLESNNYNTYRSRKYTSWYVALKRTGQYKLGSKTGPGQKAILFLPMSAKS
Compound,composite z-score [1],composite z-score [2],composite z-score [3],composite z-score [4],composite z-score [5],composite z-score [6],z-score [7],composite z-score (Lefty1),composite z-score [8],z-score [9],composite z-score [10],z-score [11],z-score [12],z-score [13],z-score [14],composite z-score [15],composite z-score [16],composite z-score (Torsin-1A (Homo sapiens) [17]),composite z-score (Torsin-1A (Homo sapiens) [18]),composite z-score [19]
CCOC(=O)[C@H]1C/C=C/C[C@H](C(=O)OCC)C(=O)O[C@H]2[C@@H](OC)O[C@H](CO)[C@@H](OC(=O)CCc3ccccc3)[C@@H]2OC1=O,0.522,-0.267,-0.542,0.0772,-0.502,-0.924,3.06,-0.172,-0.185,0.418 (inactive),-0.581,-1.31 (inactive),-1.28 (inactive),-0.475 (inactive),-0.0955 (inactive),-0.345,0.788,-0.407,-0.532,-0.0617
COC(=O)[C@@]1(Cc2ccccc2)[C@H]2c3cc(C(=O)N4CCCC4)n(Cc4ccsc4Br)c3C[C@H]2CN1C(=O)c1ccccc1,1.6,1.23,0.619,0.789,0.647,-0.282,1.88,-0.524,1.25,1.79 (inactive),0.38,-3.12 (inactive),0.389 (inactive),0.201 (inactive),-0.813 (inactive),1.21,0.407,0.147,0.894,-1.01
O=C1c2ccccc2[C@](Cc2ccccc2I)(C(=O)NCCN2CCOCC2)[C@H](c2ccc(CO)cc2)N1Cc1ccccc1,0.0765,1.2,0.964,0.598,1.26,0.146,0.803,0.98,0.458,-0.0588 (inactive),0.265,-1.98 (inactive),0.536 (inactive),0.649 (inactive),0.413 (inactive),1.17,0.444,0.0373,0.802,1.21
O=C1O[C@@H](c2ccccc2)[C@@H](c2ccccc2)N2[C@@H](c3ccc(O)cc3)[C@]3(C(=O)Nc4ccc(C#CCCO)cc43)[C@@H](C(=O)Nc3nc4ccccc4s3)[C@H]12,0.709,1.23,0.31,0.682,1.25,1.01,-2.38,0.531,0.552,-0.155 (inactive),0.106,-0.486 (inactive),0.422 (inactive),-0.195 (inactive),1.93 (inactive),0.103,0.0471,-0.363,0.897,0.756
C=CCC(OC(C)=O)[C@@H]1[C@@H](N(Cc2cc3ccccc3o2)C(=O)c2ccc(C)cc2)c2cc(OCCCO)ccc2N1C(=O)Cc1ccc2ccccc2c1 (stereo not given in full),-0.631,-0.627,0.105,-0.638,0.119,-0.421,1.91,-0.281,-0.152,-1.72 (inactive),-0.109,0.218 (inactive),-0.956 (inactive),2.37 (inactive),-0.072 (inactive),-0.172,-0.0523,-0.0509,-0.0619,0.0781
CC(C)C(CO)N1C(=O)[C@]2(C)C3C(=O)OCCC/C=C\[C@H]3OC23C=CCN(c2ccc(Cl)cc2)C(=O)[C@@H]13 (stereo not given in full),-0.0262,-0.456,0.118,-0.809,-0.223,-0.815,0.612,0.211,-0.367,-0.657 (inactive),-0.269,-0.199 (inactive),1.25 (inactive),-0.358 (inactive),1.11 (inactive),-0.476,-0.128,-1.47,-0.856,0.279
C=CC[C@]1(C(=O)N(C)C)N=C(c2ccc(OCCCO)cc2)O[C@H]1c1ccccc1N=[N+]=[N-],2.04,1.22,0.264,1.02,0.899,-0.267,1.08,-0.0297,1.25,-9.41 (active),0.596,-2.58 (inactive),0.00404 (inactive),1.99 (inactive),-1.23 (inactive),1.61,-0.0136,0.73,0.696,-1.32
COc1ccc(CCNC(=O)[C@@]2(Sc3ccc(C)cc3)CC(=O)N(Cc3cc(C(F)(F)F)cc(C(F)(F)F)c3)[C@@H]2c2ccc(CO)cc2I)cc1,-0.361,-0.162,0.368,0.562,0.801,-0.525,0.345,0.012,-0.0603,0.664 (inactive),-0.466,-0.73 (inactive),-0.623 (inactive),-0.554 (inactive),1.05 (inactive),0.762,0.0184,0.579,-0.145,0.697
C[C@H]1C2=C3C(CC[C@H]4C(OCc5ccc(F)cc5C(F)(F)F)OC[C@](C)([C@@H]34)N(C(=O)OC(C)(C)C)C2)C(CO)C1CO (stereo not given in full),0.0803,1.12,0.882,0.944,0.578,-1.89,1.31,-0.781,0.608,0.608 (inactive),0.24,-2.85 (inactive),0.36 (inactive),0.779 (inactive),0.677 (inactive),1.38,-0.0214,0.28,0.222,-1.38
